Measured values: the supplement of paper PMC10849652
The full data set covers some 7,900 targets. This sample favours those with a hit. About 0.6% of all pairs of compound and target were hits.

Columns and labels:
Experiment in all cases: log2 fold change, soluble protein after heating vs DMSO (PISA); higher = thermal stabilisation; K562 cells, 10 uM, 30 min; active = over 0.2 and 3.5 SD of the protein, either way, in both replicates (recomputed)
erlotinib = compound: C#Cc1cccc(Nc2ncnc3cc(OCCOC)c(OCCOC)cc23)c1 [erlotinib]
Summary of the method: (§1)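 K562 cells (2×10^6 cells/mL) were treated with 10 μM compound for 30 min, and aliquots were heated for 3 min over 48°C-58°C. Pooled aliquots were extracted in PBS with 0.5% NP-40 at 4°C, and the supernatant after 21,000xg for 90 min was measured by TMTpro 16plex LC-MS/MS with channel sums equalised. Reported thermal stability, relative to control samples and from duplicates, is a log2 fold change.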

[1] = compound: C/C(=N\NC(=O)C1=CC(=CC=C1)S(=O)(=O)N2CCOCC2)/C3=C(C=CC(=C3)Cl)O
Summary of the method: as §1

[2] = compound: C1=CC(=C(C=C1Cl)C2=NC3=NC=CN=C3C(=N2)NC4=CC=NC=C4)F
Summary of the method: as §1

[3] = compound: C1=CC(=CC=C1C2=NC3=C(N2)C=C(C=C3)C(=O)N)OC4=CC=C(C=C4)Cl
Summary of the method: as §1

[4] = compound: C1=CC2=C(C=CC(=C2)/C=C\3/C(=O)NC(=NCC4=CC=CS4)S3)N=C1
Summary of the method: as §1

[5] = compound: C1=CC2=NC=CN=C2C=C1/C=C/3\C(=O)NC(=O)S3
Summary of the method: as §1

[6] = compound: C1=CC=C(C=C1)C2=NC(=C(N2)C3=CC=NC=C3)C4=CC(=C(C=C4)Cl)O
Summary of the method: as §1

[7] = compound: C1=CC=C2C(=C1)C3=NNC4=CC=CC(=C43)C2=O
Summary of the method: as §1

[8] = compound: C1CCN(C1)C(=O)NC2=CC=CC(=C2)NC3=NC=C(C(=N3)NCCC4=CN=CN4)Br
Summary of the method: as §1

[9] = compound: C1CN(CCC1(CC2=CC=C(C=C2)Cl)N)C3=NC=NC4=C3C=CN4
Summary of the method: as §1

IRAK-1-4 Inhibitor I = compound: C1COCCN1CCN2C3=CC=CC=C3N=C2NC(=O)C4=CC(=CC=C4)[N+](=O)[O-] [IRAK-1-4 Inhibitor I]
Summary of the method: as §1

ibrutinib = compound: C=CC(=O)N1CCC[C@@H](n2nc(-c3ccc(Oc4ccccc4)cc3)c3c(N)ncnc32)C1 [ibrutinib]
Summary of the method: as §1

[10] = compound: CC(=O)c1cnc2ccc(-c3cc(Cl)c(O)c(Cl)c3)nc2c1N[C@H]1CC[C@H](CN(C)C)CC1
Summary of the method: as §1

ralimetinib = compound: CC(C)(C)Cn1c(N)nc2ccc(-c3[nH]c(C(C)(C)C)nc3-c3ccc(F)cc3)nc21 [ralimetinib]
Summary of the method: as §1

[11] = compound: CC(C)(O)CC(=O)NCCn1ccc2ncnc(Nc3ccc(Oc4cccc(C(F)(F)F)c4)c(Cl)c3)c21
Summary of the method: as §1

[12] = compound: CC(C)C1=C2N=C(C=C(N2N=C1)NCC3=CC=CC=C3)NCCCCCCN
Summary of the method: as §1

[13] = compound: CC(C)C[C@@H](C=O)NC(=O)[C@H](CC(C)C)NC(=O)[C@H](CC(C)C)NC(=O)OCc1ccccc1
Summary of the method: as §1

pinometostat = compound: CC(C)N(C[C@H]1O[C@@H](n2cnc3c(N)ncnc32)[C@H](O)[C@@H]1O)[C@H]1C[C@@H](CCc2nc3cc(C(C)(C)C)ccc3[nH]2)C1 [pinometostat]
Summary of the method: as §1

[14] = compound: CC1=C(C(CC(=O)N1)C2=CC=C(C=C2)C(F)(F)F)C(=O)NC3=C(C=C4C(=C3)C=NN4)F
Summary of the method: as §1

[15] = compound: CC1=C(C2=C(C=C1)C(=O)C3=CC=CC=C3N2CCCN)C
Summary of the method: as §1

Measured: log2 fold change

RBM22 (UniProt Q9NW64)
Chain of UniProt Q9NW64 (Q9NW64 whole entry, looked up): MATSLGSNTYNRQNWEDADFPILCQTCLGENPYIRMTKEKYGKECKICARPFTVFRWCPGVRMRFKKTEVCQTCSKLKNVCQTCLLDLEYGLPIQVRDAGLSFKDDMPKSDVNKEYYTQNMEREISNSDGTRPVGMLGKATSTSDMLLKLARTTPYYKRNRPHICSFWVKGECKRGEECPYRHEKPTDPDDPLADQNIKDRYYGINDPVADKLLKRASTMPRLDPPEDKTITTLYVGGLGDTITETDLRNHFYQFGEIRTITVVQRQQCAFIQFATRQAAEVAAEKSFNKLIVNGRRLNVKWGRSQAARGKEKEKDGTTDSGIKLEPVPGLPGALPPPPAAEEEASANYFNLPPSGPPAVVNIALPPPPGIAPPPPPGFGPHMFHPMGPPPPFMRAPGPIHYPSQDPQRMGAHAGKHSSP
inactive: erlotinib -0.013 | [1] -0.037 | [2] -0.061 | [3] -0.009 | [4] -0.117 | [5] 0.038 | [6] -0.084 | [7] -0.051 | [8] 0 | [9] 0.121 | IRAK-1-4 Inhibitor I 0.014 | ibrutinib -0.032 | [10] 0.029 | ralimetinib 0.048 | [11] 0.071 | [12] 0.068 | [13] 0.104 | pinometostat 0.015 | [14] 0.041 | [15] 0.124

RAVER1 (UniProt E9PAU2)
inactive: erlotinib 0.218 | [1] 0.403 | [2] 0.042 | [3] 0.009 | [4] 0.002 | [5] -0.06 | [6] 0.257 | [7] -0.084 | [8] -0.05 | [9] -0.011 | IRAK-1-4 Inhibitor I -0.062 | ibrutinib 0.033 | [10] -0.308 | ralimetinib 0.082 | [11] -0.263 | [12] -0.409 | [13] -0.042 | pinometostat 0.052 | [14] 0.016 | [15] -0.694

RNPEP (UniProt Q9H4A4)
Chain of UniProt Q9H4A4 (Q9H4A4 whole entry, looked up): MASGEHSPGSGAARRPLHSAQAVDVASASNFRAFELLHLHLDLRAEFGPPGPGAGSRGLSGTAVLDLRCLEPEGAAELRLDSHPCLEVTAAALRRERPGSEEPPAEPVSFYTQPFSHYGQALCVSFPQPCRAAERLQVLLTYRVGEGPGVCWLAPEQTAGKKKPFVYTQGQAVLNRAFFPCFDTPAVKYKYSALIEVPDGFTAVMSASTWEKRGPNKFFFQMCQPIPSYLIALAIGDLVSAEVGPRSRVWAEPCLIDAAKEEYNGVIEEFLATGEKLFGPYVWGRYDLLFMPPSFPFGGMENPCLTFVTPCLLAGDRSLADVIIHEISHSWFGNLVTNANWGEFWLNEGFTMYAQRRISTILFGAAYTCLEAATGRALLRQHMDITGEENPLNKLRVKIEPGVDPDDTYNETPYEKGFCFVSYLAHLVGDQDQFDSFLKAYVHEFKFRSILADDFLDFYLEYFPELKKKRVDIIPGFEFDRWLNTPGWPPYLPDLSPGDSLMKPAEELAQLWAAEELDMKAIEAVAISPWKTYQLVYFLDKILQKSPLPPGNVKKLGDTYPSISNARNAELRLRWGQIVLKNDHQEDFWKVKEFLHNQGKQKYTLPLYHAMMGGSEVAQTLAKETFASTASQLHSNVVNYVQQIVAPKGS
inactive: erlotinib 0.053 | [1] 0.053 | [2] 0.053 | [3] 0.007 | [4] 0.009 | [5] 0.019 | [6] 0.036 | [7] -0.008 | [8] -0.004 | [9] -0.016 | IRAK-1-4 Inhibitor I -0.004 | ibrutinib -0.018 | [10] 0.02 | ralimetinib 0.011 | [11] -0.055 | [12] -0.182 | [13] -0.021 | pinometostat 0.018 | [14] 0.004 | [15] 0.137

RPS6KA2 isoform 2 (UniProt Q15349)
inactive: erlotinib 0.008 | [1] 0.092 | [2] -0.068 | [3] 0.075 | [4] 0.07 | [5] 0.06 | [6] -0.132 | [8] -0.058 | [9] -0.004 | IRAK-1-4 Inhibitor I 0.001 | ibrutinib -0.066 | [10] -0.178 | [11] -0.082 | [12] -0.082 | [13] 0.07 | pinometostat 0.01 | [14] 0.016 | [15] 0.006
active: [7] -0.473 | ralimetinib -0.492

RPS21 (UniProt P63220)
inactive: erlotinib -0.045 | [1] -0.062 | [2] -0.071 | [3] 0.017 | [4] -0.056 | [5] 0.079 | [6] -0.066 | [7] -0.027 | [8] 0.033 | [9] 0.017 | IRAK-1-4 Inhibitor I -0.004 | ibrutinib -0.035 | [10] 0.055 | ralimetinib -0.014 | [11] 0.069 | [12] 0.056 | [13] 0.075 | pinometostat -0.022 | [14] 0.014 | [15] -0.02

RIC8A isoform 3 (UniProt Q9NPQ8)
Chain of UniProt Q9NPQ8 (Q9NPQ8 whole entry, looked up): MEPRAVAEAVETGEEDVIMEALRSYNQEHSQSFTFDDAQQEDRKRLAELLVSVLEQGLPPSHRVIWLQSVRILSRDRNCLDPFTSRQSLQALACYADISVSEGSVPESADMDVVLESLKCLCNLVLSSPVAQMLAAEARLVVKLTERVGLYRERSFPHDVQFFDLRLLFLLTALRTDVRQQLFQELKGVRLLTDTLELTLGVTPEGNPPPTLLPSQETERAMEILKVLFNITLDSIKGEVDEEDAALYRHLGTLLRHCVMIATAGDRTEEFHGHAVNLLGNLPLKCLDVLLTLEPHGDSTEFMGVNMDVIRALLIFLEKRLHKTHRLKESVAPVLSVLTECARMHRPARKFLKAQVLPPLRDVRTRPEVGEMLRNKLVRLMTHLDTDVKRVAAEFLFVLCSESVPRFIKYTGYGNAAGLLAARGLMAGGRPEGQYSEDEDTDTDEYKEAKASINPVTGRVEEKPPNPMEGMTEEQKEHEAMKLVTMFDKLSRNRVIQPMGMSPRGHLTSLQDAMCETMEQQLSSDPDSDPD
inactive: erlotinib 0.063 | [1] 0.114 | [2] 0 | [3] -0.031 | [4] 0.114 | [5] -0.052 | [6] 0.005 | [7] -0.021 | [8] -0.071 | [9] -0.057 | IRAK-1-4 Inhibitor I -0.073 | ibrutinib -0.051 | [10] -0.193 | ralimetinib 0.06 | [11] -0.052 | [12] -0.354 | [13] 0.066 | pinometostat 0.166 | [14] -0.005 | [15] -0.132

RNF187 (UniProt Q5TA31)
Chain of UniProt Q5TA31 (Q5TA31 whole entry, looked up): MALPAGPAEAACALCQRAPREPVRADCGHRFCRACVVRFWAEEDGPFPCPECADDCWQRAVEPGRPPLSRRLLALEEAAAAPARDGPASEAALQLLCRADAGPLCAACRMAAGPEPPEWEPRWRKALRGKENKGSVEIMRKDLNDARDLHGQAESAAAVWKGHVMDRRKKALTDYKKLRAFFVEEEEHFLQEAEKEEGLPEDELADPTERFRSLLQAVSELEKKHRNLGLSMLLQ
active: [13] 0.424
inactive: erlotinib 0.095 | [1] -0.05 | [2] -0.061 | [3] -0.028 | [4] 0.101 | [5] -0.028 | [6] -0.067 | [7] 0.008 | [8] 0.017 | [9] -0.056 | IRAK-1-4 Inhibitor I 0.059 | ibrutinib 0.045 | [10] -0.124 | ralimetinib 0.039 | [11] 0.024 | [12] 0.077 | pinometostat -0.075 | [14] 0.046 | [15] -0.226

RIOK2 (UniProt Q9BVS4)
Chain of UniProt Q9BVS4 (Q9BVS4 whole entry, looked up): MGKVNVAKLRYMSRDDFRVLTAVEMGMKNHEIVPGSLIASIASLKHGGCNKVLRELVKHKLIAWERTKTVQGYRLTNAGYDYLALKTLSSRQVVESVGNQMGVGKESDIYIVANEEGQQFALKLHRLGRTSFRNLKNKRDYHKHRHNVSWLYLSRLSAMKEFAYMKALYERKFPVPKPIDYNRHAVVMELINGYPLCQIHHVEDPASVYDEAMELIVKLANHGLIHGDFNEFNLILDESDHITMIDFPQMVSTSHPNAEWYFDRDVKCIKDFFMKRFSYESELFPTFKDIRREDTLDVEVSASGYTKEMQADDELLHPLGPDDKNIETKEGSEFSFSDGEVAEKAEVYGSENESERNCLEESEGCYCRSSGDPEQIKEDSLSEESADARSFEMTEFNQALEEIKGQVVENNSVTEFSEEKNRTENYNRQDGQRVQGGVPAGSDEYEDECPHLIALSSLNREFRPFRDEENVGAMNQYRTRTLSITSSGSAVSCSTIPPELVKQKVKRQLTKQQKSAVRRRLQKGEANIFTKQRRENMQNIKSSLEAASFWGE
active: [10] 0.465
inactive: erlotinib -0.081 | [1] -0.064 | [2] -0.149 | [3] 0.097 | [4] -0.043 | [5] -0.055 | [6] -0.01 | [7] 0.055 | [8] 0.035 | [9] -0.209 | IRAK-1-4 Inhibitor I -0.061 | ibrutinib 0.013 | ralimetinib 0.119 | [11] 0 | [12] -0.014 | [13] 0.084 | pinometostat 0.132 | [14] -0.014 | [15] -0.068

SCPEP1 (UniProt Q9HB40)
Chain of UniProt Q9HB40 (Q9HB40 whole entry, looked up): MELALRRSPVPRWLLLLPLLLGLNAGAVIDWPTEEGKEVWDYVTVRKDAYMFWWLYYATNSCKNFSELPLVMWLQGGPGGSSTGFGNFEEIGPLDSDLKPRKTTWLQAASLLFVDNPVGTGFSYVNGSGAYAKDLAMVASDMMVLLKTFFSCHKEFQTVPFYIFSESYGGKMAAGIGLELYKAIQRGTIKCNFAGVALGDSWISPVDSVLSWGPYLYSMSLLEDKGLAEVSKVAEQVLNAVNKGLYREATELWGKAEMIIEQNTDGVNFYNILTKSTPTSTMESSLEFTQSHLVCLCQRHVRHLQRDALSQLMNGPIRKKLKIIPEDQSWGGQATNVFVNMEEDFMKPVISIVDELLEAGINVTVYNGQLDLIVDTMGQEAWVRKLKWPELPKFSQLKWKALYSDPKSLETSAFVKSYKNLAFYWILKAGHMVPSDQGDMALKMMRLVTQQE
active: [12] -0.5
inactive: erlotinib -0.002 | [1] 0.017 | [2] 0.064 | [3] 0.015 | [4] -0.024 | [5] 0.058 | [6] -0.013 | [7] 0.017 | [8] -0.012 | [9] 0.079 | IRAK-1-4 Inhibitor I 0.044 | ibrutinib 0.072 | [10] -0.008 | ralimetinib -0.005 | [11] -0.038 | [13] 0.007 | pinometostat -0.032 | [14] -0.006 | [15] 0.073

RAB5IF isoform 5 (UniProt Q9BUV8)
Chain of UniProt Q9BUV8 (Q9BUV8 whole entry, looked up): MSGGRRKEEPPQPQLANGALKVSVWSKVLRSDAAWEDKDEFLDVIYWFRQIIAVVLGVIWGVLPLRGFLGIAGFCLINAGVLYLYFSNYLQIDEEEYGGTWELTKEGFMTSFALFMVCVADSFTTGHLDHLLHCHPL
active: [6] 0.373
inactive: erlotinib 0.071 | [1] 0.093 | [2] 0.098 | [3] 0.055 | [4] -0.061 | [5] 0.112 | [7] 0.036 | [8] 0.027 | [9] 0.267 | IRAK-1-4 Inhibitor I -0.082 | ibrutinib 0.031 | [10] 0.048 | ralimetinib 0.3 | [11] 0.021 | [12] -0.187 | [13] -0.143 | pinometostat -0.105 | [14] -0.12 | [15] -0.036

SIDT2 isoform 2 (UniProt Q8NBJ9)
Chain of UniProt Q8NBJ9 (Q8NBJ9 whole entry, looked up): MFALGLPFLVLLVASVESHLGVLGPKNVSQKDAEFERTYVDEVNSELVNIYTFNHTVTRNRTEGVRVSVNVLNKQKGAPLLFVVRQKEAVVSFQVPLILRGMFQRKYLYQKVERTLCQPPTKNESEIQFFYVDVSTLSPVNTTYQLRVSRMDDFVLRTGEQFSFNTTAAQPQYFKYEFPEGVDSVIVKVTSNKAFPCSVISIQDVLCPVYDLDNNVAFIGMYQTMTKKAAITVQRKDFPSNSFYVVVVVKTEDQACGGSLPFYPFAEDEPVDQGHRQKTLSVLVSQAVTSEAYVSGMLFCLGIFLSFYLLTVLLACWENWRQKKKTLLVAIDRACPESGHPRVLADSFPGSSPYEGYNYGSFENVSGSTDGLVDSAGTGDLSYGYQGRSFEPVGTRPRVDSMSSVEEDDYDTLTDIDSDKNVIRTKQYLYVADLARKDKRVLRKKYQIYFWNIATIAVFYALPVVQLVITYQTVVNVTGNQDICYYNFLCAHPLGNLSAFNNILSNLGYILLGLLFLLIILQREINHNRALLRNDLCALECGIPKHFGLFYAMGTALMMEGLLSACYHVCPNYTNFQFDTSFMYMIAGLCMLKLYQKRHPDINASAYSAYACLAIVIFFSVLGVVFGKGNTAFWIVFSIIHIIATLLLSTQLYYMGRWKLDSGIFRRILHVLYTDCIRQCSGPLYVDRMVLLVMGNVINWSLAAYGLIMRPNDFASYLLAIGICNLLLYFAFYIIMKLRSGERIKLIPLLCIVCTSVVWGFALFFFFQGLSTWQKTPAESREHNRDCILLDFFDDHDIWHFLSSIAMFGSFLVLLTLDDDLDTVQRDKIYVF
active: [12] -0.353
inactive: erlotinib 0.007 | [1] 0.026 | [2] -0.027 | [3] 0.004 | [4] 0.042 | [5] 0.087 | [6] -0.053 | [7] 0.038 | [8] 0.002 | [9] 0.053 | IRAK-1-4 Inhibitor I -0.017 | ibrutinib 0.123 | [10] -0.039 | ralimetinib -0.143 | [11] -0.021 | [13] 0 | pinometostat 0.271 | [14] 0.009 | [15] 0.005

RNPS1 (UniProt Q15287)
Chain of UniProt Q15287 (Q15287 whole entry, looked up): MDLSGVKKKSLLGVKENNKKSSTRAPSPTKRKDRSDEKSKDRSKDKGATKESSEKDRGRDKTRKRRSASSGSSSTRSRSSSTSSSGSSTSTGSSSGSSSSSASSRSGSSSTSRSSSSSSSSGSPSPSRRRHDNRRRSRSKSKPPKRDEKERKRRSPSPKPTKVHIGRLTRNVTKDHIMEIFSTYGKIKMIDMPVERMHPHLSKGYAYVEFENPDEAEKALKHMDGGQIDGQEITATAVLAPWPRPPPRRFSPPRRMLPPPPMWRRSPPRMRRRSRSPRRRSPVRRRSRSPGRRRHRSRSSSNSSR
active: [15] -0.746
inactive: erlotinib 0.008 | [1] 0.194 | [2] 0.06 | [3] 0.053 | [4] 0.164 | [5] 0.013 | [6] -0.022 | [7] -0.319 | [8] 0.048 | [9] -0.118 | IRAK-1-4 Inhibitor I -0.159 | ibrutinib -0.031 | [10] -0.317 | ralimetinib 0.128 | [11] -0.039 | [12] -0.126 | [13] 0.066 | pinometostat 0.08 | [14] -0.032

RAC1 (UniProt P63000)
inactive: erlotinib -0.066 | [1] -0.062 | [2] -0.003 | [3] 0.053 | [4] -0.194 | [5] 0.015 | [6] 0.048 | [7] -0.05 | [8] 0.017 | [9] 0.005 | IRAK-1-4 Inhibitor I -0.053 | ibrutinib 0.036 | [10] 0.038 | ralimetinib -0.01 | [11] 0.27 | [12] 0.051 | [13] -0.026 | pinometostat -0.127 | [14] -0.093 | [15] -0.002

SIRT2 (UniProt Q8IXJ6)
Chain of UniProt Q8IXJ6 (Q8IXJ6 whole entry, looked up): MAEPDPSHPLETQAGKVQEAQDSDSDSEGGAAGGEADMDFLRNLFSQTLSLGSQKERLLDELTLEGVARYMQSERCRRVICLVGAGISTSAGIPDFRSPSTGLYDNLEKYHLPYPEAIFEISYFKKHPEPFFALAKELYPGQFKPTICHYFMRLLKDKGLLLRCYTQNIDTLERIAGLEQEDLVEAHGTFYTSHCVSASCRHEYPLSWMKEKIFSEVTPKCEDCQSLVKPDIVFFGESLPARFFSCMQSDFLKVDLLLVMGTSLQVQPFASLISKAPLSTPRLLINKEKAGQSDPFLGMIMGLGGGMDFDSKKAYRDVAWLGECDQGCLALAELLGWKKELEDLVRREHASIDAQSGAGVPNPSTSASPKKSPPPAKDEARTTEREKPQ
inactive: erlotinib 0.03 | [1] 0.055 | [2] 0.001 | [3] 0.054 | [4] -0.113 | [5] 0.017 | [6] 0.051 | [7] 0.029 | [8] 0.025 | [9] 0.016 | IRAK-1-4 Inhibitor I 0.047 | ibrutinib -0.003 | [10] -0.003 | ralimetinib -0.023 | [11] 0.041 | [12] -0.033 | [13] 0.028 | pinometostat -0.002 | [14] -0.075 | [15] -0.022

SCAMP2 (UniProt O15127)
Chain of UniProt O15127 (O15127 whole entry, looked up): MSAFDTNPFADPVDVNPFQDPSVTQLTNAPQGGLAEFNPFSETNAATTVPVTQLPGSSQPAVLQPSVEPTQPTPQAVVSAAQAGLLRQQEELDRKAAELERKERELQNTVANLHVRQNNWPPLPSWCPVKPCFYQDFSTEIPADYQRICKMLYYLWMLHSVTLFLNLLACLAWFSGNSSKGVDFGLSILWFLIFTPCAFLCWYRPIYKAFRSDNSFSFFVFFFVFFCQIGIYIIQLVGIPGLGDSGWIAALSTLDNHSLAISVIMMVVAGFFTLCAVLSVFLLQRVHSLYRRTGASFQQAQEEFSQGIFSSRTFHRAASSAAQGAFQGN
inactive: erlotinib 0.014 | [1] 0.141 | [2] 0.081 | [3] 0.011 | [4] -0.154 | [5] 0.063 | [6] 0.055 | [7] 0.057 | [8] -0.116 | [9] 0.087 | ibrutinib 0.09 | [10] 0.08 | ralimetinib -0.019 | [11] 0.013 | [12] 0.003 | [13] 0.036 | [14] -0.093 | [15] -0.066
